Laboratory results from PubChem BioAssay AID588391 (Broad Institute, 2011).
Among all 350,000 compounds or so, about 180 (0.051%) were called active. The sample holds actives, similar compounds and a random draw of the others, so the mix is not that of the screen.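 The calls were made as follows: active = mean inhibition across replicates of 30% or more, whatever share of single replicates reach that level; inconclusive = mean inhibition below 30% while every single replicate reaches 30%; inactive = the rest.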

The compounds below were run against Protein disulfide-isomerase (Homo sapiens) (UniProt P07237) (assay: inhibitors of human PDI, primary screen, biochemical, turbidity, single point, plate reader (AID 588391;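 also: absorbance from insulin aggregation driven by PDI reduction with DTT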)). Settings: PDI insulin aggregation turbidity, A650, 90 min; at 10 µM; stronger effect = higher value.
Protein disulfide-isomerase (Homo sapiens), sequence (P07237 whole entry, looked up): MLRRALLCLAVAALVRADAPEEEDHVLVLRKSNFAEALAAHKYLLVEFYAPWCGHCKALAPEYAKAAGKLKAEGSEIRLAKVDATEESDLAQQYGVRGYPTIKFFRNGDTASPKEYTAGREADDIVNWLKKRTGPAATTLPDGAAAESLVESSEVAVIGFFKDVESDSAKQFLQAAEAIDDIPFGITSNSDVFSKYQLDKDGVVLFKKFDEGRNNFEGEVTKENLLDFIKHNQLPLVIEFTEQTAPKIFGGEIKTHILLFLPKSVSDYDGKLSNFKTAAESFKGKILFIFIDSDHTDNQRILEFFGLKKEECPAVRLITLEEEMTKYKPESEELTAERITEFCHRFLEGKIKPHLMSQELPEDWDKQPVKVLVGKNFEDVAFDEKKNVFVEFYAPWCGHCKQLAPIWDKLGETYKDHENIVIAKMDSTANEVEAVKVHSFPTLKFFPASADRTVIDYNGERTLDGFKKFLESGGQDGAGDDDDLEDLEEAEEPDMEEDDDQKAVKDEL

inhibition, inactive:
CCC(=O)N1CCC(C)(C(=O)Nc2cc(OC)c(OC)c(OC)c2)C1 (stereo not drawn) -1.21%, CC(=O)Nc1cc(-c2ccc(N3CCN(C)CC3)cc2)cn2c(-c3ccc(F)cc3)cnc12 0.066%, CCCNC(=O)C1(C)CCCN(Cc2c(C)nn(-c3ccccc3)c2C)C1 (stereo not drawn) 1.08%, CC(=O)c1cccc(-c2cnc3c(NC=O)cc(-c4ccccc4Oc4ccccc4)cn23)c1 -15.6%, CCCCN(C=O)c1c(CC)nc2c(OCCC3CCCCC3)cccn12 -6.94%, COc1ccc(Cl)cc1-c1cc(C(=O)Nc2cc(OC)c(OC)c(OC)c2)[nH]n1 -0.731%, CC(=O)Nc1cccc(-c2cc(NC=O)c3ncc(-c4ccc(F)c(Cl)c4)n3c2)c1 -0.607%, CC(C)NC(=O)C1(C)CCCCCN1C(=O)c1ccc(-c2ccccc2)cc1 (stereo not drawn) 0.373%, COc1cccc(CNc2nc(NCc3ccccc3OC)nc3ccsc23)c1 -20.9%, COc1ccc(S(=O)(=O)NC(=O)C2(C)CCN2C(=O)c2ccccc2CCc2ccccc2)cc1 (stereo not drawn) -21.5%, CC1(C(=O)NS(=O)(=O)c2ccc3ccccc3c2)CCN1C(=O)C1(c2ccc(Cl)cc2)CCC1 (stereo not drawn) 8.48%, CCN(CC)c1ncnc2c1ncn2[C@H]1CN(Cc2cccs2)C[C@@H](CO)O1 5.5%, CC1(Oc2ccccc2-c2ccno2)CCN(Cc2ccc(-c3ccccc3)o2)C1 (stereo not drawn) 15.2%, COc1ccc(-c2coc3c(C(=O)NC(C)C)cccc23)c(C)c1 -1.08%, COc1cccc(C(O)c2ncc(-c3ccc4ccccc4c3)[nH]2)c1 (stereo not drawn) 7.38%, OC(c1cc(Cl)cc(Cl)c1)c1ncc(-c2ccccc2C(F)(F)F)[nH]1 (stereo not drawn) -0.656%, CC1(C(=O)NCc2cccc3ccccc23)CCN1Cc1ccc(-c2ccccc2)o1 (stereo not drawn) -7.12%, CC(C)(C)c1ccc(S(=O)(=O)NC(=O)C2(C)CCN2C(=O)CC2CC2)cc1 (stereo not drawn) 4.79%, OCCN1CCN(c2ncnc3c2ncn3[C@H]2CN(Cc3ccco3)C[C@@H](CO)O2)CC1 -4.02%, COc1ccc(NC(=O)C2(C)Cc3c(-c4cccc(NC(C)=O)c4)ccnc3O2)cc1OC (stereo not drawn) -9.6%, CCCC/C=C/c1cccc2nncn12 15.4%, CCc1nc2c(OCCOc3ccccc3)cccn2c1N(C=O)Cc1ccc(OC)cc1 3.19%, CCOC(=O)C1CCCN(C(=O)c2ccc(N(C)C)cc2)CC1 (stereo not drawn) -4.95%, COc1ccc(S(=O)(=O)N2CCCCC2c2cc(C(=O)NCc3ccc(F)cc3)no2)cc1 (stereo not drawn) -0.518%, CC(C)(C)CC(=O)Nc1nc(C(N)Cc2ccc(C(F)(F)F)cc2)cs1 (stereo not drawn) -12.3%, COc1ccc(CNC(=O)c2ccc(-c3cccnc3)c3ccoc23)cc1OC -14.5%, COc1ccc(-c2ccc(C(=O)NC(C)C)c3occc23)c(C)c1 -1.92%, Nc1nc(CSc2nnnn2-c2ccccc2)nc(Nc2ccccc2)n1 -5.2%, Cc1cc(C)n2nc(SCC(N)=O)nc2n1 -1.27%, CC(C)c1cccc(-c2csc(C(O)c3ccccc3)n2)c1 (stereo not drawn) 4.52%, CC(O)(c1cccc(F)c1)c1nc(-c2ccc3c(c2)OCO3)cs1 (stereo not drawn) 0.825%, CC(C)Cc1ccc(-c2cc3nc(NCc4cccc(Cl)c4)ccn3n2)cc1 -8.06%, CCOC(=O)C1CCN(Cc2c(C(=O)N3CCOCC3)nc3c(C)cccn23)CC1 -7.14%, CCN(CC)C(=O)C1CCCN(Cc2cccc(Cl)c2)C1 (stereo not drawn) -5.23%, Cc1cc(C)n2nc(C(=O)NC(C)(C)C)nc2n1 0.598%, CC(=O)Nc1cccc(-c2ccnc3c2CC(C)(C(=O)NCc2ccco2)O3)c1 (stereo not drawn) 2.4%, CCOC(=O)c1[nH]c2ccc(OC)cc2c1NC(=O)N1CCOCC1 -4.02%, O=C(NCc1cccnc1)c1ccc2nc([C@@H]3O[C@H](CO)[C@H](O)[C@H](O)[C@H]3O)[nH]c2c1 -7.99%, NCCCNC(=S)NCCCN(Cc1ccc(Cl)cc1)c1ccc(Br)cn1 22.2%, Cc1nc(C(F)(F)F)ccc1C(=O)N1CCC1(C)C(=O)NS(=O)(=O)c1ccc(F)cc1F (stereo not drawn) -2.79%, O=C(NCc1ccc(F)cc1)c1cc(C2CCCCN2C(=O)c2cccs2)on1 (stereo not drawn) -0.163%, CCOC(=O)c1c(NC(C)=O)sc2c(O)c(Br)ccc12 3.13%, OC(c1ccc(Cl)cc1)c1ncc(-c2ccc(Cl)cc2)[nH]1 (stereo not drawn) -6.36%, CC1(C(=O)NS(=O)(=O)c2cccc(OC(F)F)c2)CCN1C(=O)C1CC1 (stereo not drawn) -4.8%, COc1cccc(NC(=O)C2(C)CCN2Cc2ccccc2Cl)c1 (stereo not drawn) 2.3%, CC(=O)Nc1ccc(C=CC(=O)c2ccc([N+](=O)[O-])cc2)cc1 -14.3%, CCCOc1ccc(F)cc1-c1cc(C(=O)Nc2ccc(F)cc2)[nH]n1 5.38%, Cc1ccc(-c2cnc(C(O)c3cc(Cl)cc(Cl)c3)[nH]2)cc1 (stereo not drawn) -2.73%, COCCNC(=O)C1(C)CCCN(Cc2cccc(F)c2)C1 (stereo not drawn) 1.38%, CCCOc1ccc(F)cc1-c1cc(C(=O)NCc2ccc(F)cc2)[nH]n1 -0.369%, Cc1nc2c(OCc3cccc(Cl)c3)cccn2c1N(C)CC1CC1 4.97%, OC[C@@H]1CN(Cc2ccc(-c3ccccc3)cc2)C[C@H](n2cnc3c(NC4CCCC4)ncnc32)O1 -2.96%, CCc1nc2c(OCc3ccc(C(F)(F)F)cc3)cccn2c1N(C)C(=O)CC(C)C -3.58%, CCNC(=O)C1CCCN(C(=O)c2ccc(OC)cc2OC)CC1 (stereo not drawn) -2.37%, CCN(CCN(C)C)C(=O)c1ccc2nc(C)c(N(C)C(=O)CCc3ccccc3)n2c1 5.52%, O=C(NCc1ccc(F)cc1)c1cc(C2CCCCN2C(=O)c2ccccn2)on1 (stereo not drawn) -12%, COc1cncc(-c2cnc3sc(NCCc4ccccn4)nn23)c1 -1.86%, CC(=O)Nc1cc(-c2ccccc2N(C)C)cn2c(-c3ccc(F)c(Cl)c3)cnc12 -1.53%, CC1(Oc2ccc(Cl)cc2)CCN(Cc2csc3ccccc23)C1 (stereo not drawn) -0.538%, CCOC(=O)c1c(-c2ccccc2)oc2cc(Br)c(O)c(C=O)c12 6.15%, NC(c1csc(NC(=O)Nc2cccc(C(F)(F)F)c2)n1)C1CCCCC1 (stereo not drawn) 0.691%, CC(=O)c1ccc(-c2cnc3c(NC=O)cc(-c4cccc(NS(C)(=O)=O)c4)cn23)cc1 16.7%, CCCNC(=O)C1(C)CCCN(C(=O)c2oc3ccccc3c2C)C1 (stereo not drawn) 10.4%, CC1(Cc2ccccc2C#N)C(=O)Nc2ccc(-c3ccc4[nH]ccc4c3)cc21 (stereo not drawn) 7.54%, COc1ccc(-c2csc(C(O)c3cccc(Cl)c3)n2)cn1 (stereo not drawn) 8.11%, CN(C)C(=O)c1cccc(-c2cnc3sc(NCc4ccc5c(c4)OCO5)nn23)c1 9.47%, O=C(NC(c1ccc(Cl)cc1)c1cnccn1)C1CCN(Cc2ccc(Cl)cc2)CC1 (stereo not drawn) -28.5%, CC(C)(C(=O)N1CCC1(C)C(=O)NS(=O)(=O)c1ccc(Br)cc1)c1ccccc1 (stereo not drawn) -3.96%, Cc1cc(O)ccc1-c1cc(C(=O)NCc2cc(C(F)(F)F)cc(C(F)(F)F)c2)[nH]n1 -11.3%, O=CNc1cc(-c2ccc(C(=O)N3CCOCC3)cc2)cn2c(-c3ccc(F)cc3)cnc12 -18.3%, CC(C)Oc1ccc(CN2CCC2(C)C(=O)NCc2ccc(C(F)(F)F)cc2)cc1 (stereo not drawn) 4.17%, CCc1nc2ccc(C(=O)NCc3ccc(OC)cc3)cn2c1N(CC)Cc1cccc(Br)c1 19.2%, OC(c1ccccc1)c1nc(-c2cnc3ccccc3c2)cs1 (stereo not drawn) 4.04%, CCc1ccc(OC2(C)CCN(CCOc3ccc(C)cc3)C2)cc1 (stereo not drawn) -1.04%, COc1ccc(C(NC(=O)C2CCN(CCCc3ccccc3)CC2)c2cccs2)cc1 (stereo not drawn) -3.76%, CCOC(=O)c1ccccc1NC(=O)COC(=O)C(Cc1c[nH]c2ccccc12)NC(C)=O (stereo not drawn) 5.96%, CCNC(=S)Nc1ccc2c(c1)c(=O)n(C)n2Cc1ccc(Cl)cc1 7.91%, COc1ccc(C(C)(NC(C)=O)c2nc(-c3ccc(S(C)(=O)=O)cc3)cs2)cc1 (stereo not drawn) 4.43%, CCCC(=O)N1CCC1(C)C(=O)NS(=O)(=O)c1ccc(Cl)cc1 (stereo not drawn) 9.48%, COc1ccc(CC(N)c2csc(NC(=O)Cc3ccccc3)n2)cc1 (stereo not drawn) 8.14%, OC(c1ccccc1)c1nc(/C=C/c2ccc(C(F)(F)F)cc2)cs1 (stereo not drawn) -51.4%, CN(C)CCNC(=O)c1cccc(-c2cnc3c(NC=O)cc(-c4cccc(C(F)(F)F)c4)cn23)c1 4.96%, CCNC(=O)C1CCCN(C(=O)c2cc(F)ccc2C)CC1 (stereo not drawn) -2.55%, CC(C)Cn1cc(-c2cncc3nccn23)cn1 -0.067%, O=C(Nc1nnc([C@H]2C[C@H](O)[C@@H](CO)O2)s1)c1cccc(Cl)c1 12.3%, CCNC(=O)C1(C)CCN(Cc2ccc(C(=O)OCC)o2)C1 (stereo not drawn) 8.45%

inhibition, active:
COc1ccc2[nH]c3c(C)c4cc[n+](C)cc4c(C)c3c2c1 46.3%, CCOC(=O)c1c(CN(C)C)n(-c2ccccc2)c2cc(Br)c(O)cc12 39.9%
